Source: PubChem BioAssay (NCI)
Compounds without any hit were thinned out: in the full panel of roughly 83,000, 20% have a hit.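 Single-dose data. Exposure time 48 hours. Values below 10 considered active.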 Values without a mark were called inactive. The source made the active and inactive calls.

tested on: HL-60(TB) leukemia; assay: NCI-60 one-dose screen, 48 h (100 = growth as untreated, 0 = no growth, -100 = all killed); conditions: 10 µM unless noted

| SMILES | growth |
| --- | --- |
| CCOC(=O)c1c(NC(=O)c2ccc(OC)cc2)sc2c(CN(C)C)c(O)ccc12 | 1.3% (active) |
| Cc1c(Cl)cccc1NC(=O)c1sc2nc3c(cc2c1N)COCC3 | 2.35% (active) |
| CC(=O)Nc1ccc([I+]c2ccc([N+](=O)[O-])cc2)cc1 | 109% |
| CC(=O)OC1/C=C\CC/C=C\C1 (stereo not given) | 101% |
| CCOC(=O)c1cc(/C(=N\O)c2cc(OC)c(OC)c(OC)c2)n2cc(C)cc(C)c12 | 9.42% (active) |
| O=S(=O)(Nc1ccccn1)c1ccc(N=Nc2ccc(O)c3ncccc23)cc1 | -30.6% (active) |
| N=C(N)/N=C(\CCc1nc2ccccc2[nH]1)c1nc2ccccc2[nH]1 | 118% |
| CC1(C)N=C(N)N=C(N)N1c1ccc(CCc2ccccc2)c(Cl)c1 | 2.09% (active) |
| CN(CCC#N)c1ccc(/C=C(\C#N)c2cccc(C(F)(F)F)c2)cc1 | 69.5% |
| COc1ccc2ccccc2c1/C=N/N1CCCCC1 | 94.3% |
| C=C(C)c1ccc(/C=N/NC(N)=S)cc1 | 147% |
| COc1cc(C2C(C#N)=C(c3c[nH]c4ccccc34)Nc3nc(N)[nH]c(=O)c32)cc(OC)c1OC (stereo not given) | 42.1% |
| COc1cc(C2CC(=O)Nc3c2c(C)nn3-c2nc3ccccc3[nH]2)c(OC)c(OC)c1OC (stereo not given) | 21.5% |
| CC(=O)c1ccc(N=C(C#N)C2=C(O)c3ccccc3C2=O)cc1 | 86.2% |
| COc1ccc(/C=C2\COc3ccc(O)cc3C2=O)c(OC)c1 | 11.2% |
| O=C(COc1ccc(-c2nc3cc(Cl)c(Cl)cc3[nH]2)cc1)N=Nc1c(O)[nH]c2ccccc12 | 68.5% |
| CN1CCN(Cc2ccc(NC(=O)c3cncc(C#Cc4cnc(N)c5ncccc45)c3)cc2C(F)(F)F)CC1 | 13% |
| CC(C)=CC/C=C(/C)[C@H]1CC[C@]2(C)[C@@H]1CC[C@@H]1[C@@]3(C)CCCNC(C)(C)[C@@H]3CC[C@]12C | -35.8% [100 µM] (active) |
| Cc1cnc2nc(-c3ccc(N(C)C)cc3)cn2c1 | 90.7% |
| COc1ncc(-c2ccc3nc(N)n(-c4ccccc4C(F)(F)F)c(=O)c3c2)cc1S(=O)(=O)Nc1ccc(F)cc1F | 19.9% |

| SMILES | growth |
| --- | --- |
| CS(=O)(=O)c1ccc(C(=O)Nc2ccc(Cl)c(-c3ccccn3)c2)c(Cl)c1 | 14.2% |
| C=C(C)C(C(=O)OCC)(C(=O)OCC)C(C)C | 118% |
| COc1cc(NC(=O)c2sc3nc4c(cc3c2N)C(O)CCC4)cc(OC)c1 (stereo not given) | 73.2% |
| O=C(CCl)Nc1ccc(Cc2ccc(NC(=O)CCl)cc2)cc1 | -18.3% (active) |
| COc1cccc(-c2nn(-c3ccccc3)cc2-c2ccnc(NCCCNS(=O)(=O)c3ccc(Br)cc3)c2)c1 | 43.3% |
| CNCc1cccc2c1OCCOCCOCCNS(=O)(=O)c1ccc(cc1)-c1cnc(N)c(n1)C(=O)N2 | -10.8% (active) |
| CCOC(=O)c1cc(C(=O)c2cc(OC)cc(OC)c2)n2nc(C)ccc12 | -16.5% (active) |
| O=C(NOCCO)c1cc(CN2OCCCC2=O)c(F)c(F)c1Nc1ccc(I)cc1F | 18.2% |
| O=C(O)CSCSCC(=O)O | 98.5% |
| O=C(NCCNC(=O)c1ccc(F)cc1)Nc1ccc(-n2cc(-c3ccncc3)c(-c3ccc(Cl)c(O)c3)n2)cc1 | -14.1% (active) |
| Cc1nnc(/N=C2\NC(=O)/C(=C/C=C/c3ccccc3)S2)s1 | 75.3% |
| COc1ccc(OC)c(/C=C/c2nnc(Nc3ccc(Cl)cc3)o2)c1 | 80.6% |
| NS(=O)(=O)c1ccc(CCN2C(=O)/C(=C\c3ccc(Cl)cc3)C=C2c2ccc(Oc3ccccc3)cc2)cc1 | 83.7% |
| C=C(C)[C@@H]1CC[C@]2(C(=O)N3CCOCC3)CC[C@]3(C)[C@H](CC[C@@H]4[C@@]5(C)C/C(=C/c6ccncc6)C(=O)C(C)(C)[C@@H]5CC[C@]43C)[C@@H]12 | 26.2% |
| CCn1c(Cc2ccccc2Nc2c(Cl)cccc2Cl)nnc1SCC(=O)Nc1cccc(OC)c1 | 53.6% |
| c1cc2[nH]ncc2cc1-c1nc2ccc3[nH]ncc3c2c2c1CCC2 | -4.44% (active) |
| C=C1C(=O)O[C@H]2[C@H]1CC/C(COC(=O)NCc1c[nH]c3ccc(Cl)cc13)=C\CC[C@@]1(C)O[C@@H]21 | -32.9% (active) |
| O=C1C(N2CCOCC2)=C(I)C(=O)c2ncccc21 | 80.9% |
| CCCCCc1c(C)[nH]c(/C=C2\N=C(c3ccc[nH]3)C=C2Oc2ccc(OC)cc2)c1C | -39% [100 µM] (active) |
| NC(=O)N/N=C\c1ccco1 | 102% |
